“And” between values parts separate entries of the source, which are not always exact repeats. Equal values may be shown once. More than one record can exist for a structure, and the calls need not agree. The source made the active and inactive calls. The calls were made as follows: active = hit-call score of the fitted dose curve at least 0.9, where 1 is the maximum; inactive = score below 0.9.
Assay: CCTE_Shafer_MEA_acute_per_network_burst_spike_number_mean: CCTE's Neural Acute Assay for Average Number of Spikes in a Network Burst, Shafer Lab (AID 2284019)
Procedure: CCTE_Shafer_MEA_acute assay is conducted using Axion Biosystems 48 well microelectrode array (MEA) plates and Maestro recording system. Each well of the MEA plate contains a grid of 16 microelectrodes embedded in the culture surface. Electrically active cells, such as neurons, can be cultured over the electrodes, and electrical activity in these cells can be recorded extracellularly. The spontaneous firing of neurons is captured from each electrode on a microsecond timescale providing both temporally and spatially precise data. […] The CCTE_Shafer_MEA_acute assay uses primary cultures of rat cortical neurons. As these cultures mature over time, neural networks develop functional activity and form cohesive networks in which electrical activity can be highly coordinated. Baseline 40-minute recordings are made on days post-plating 13 or 15, followed by a secondary 40-minute recording after chemical exposure.CCTE_Shafer_MEA_acute_per_network_burst_spike_number_mean is a component of the CCTE_Shafer_MEA_acute assay. It measures the average number of spikes (action potential firings) in a network burst (temporally-clustered group of spikes across multiple electrodes) as the total number of spikes in a network burst divided by the number of network bursts during a recording in a microelectrode array (MEA) using Axion Biosystems Maestro 768 channel amplifier with the AxIS adaptive spike detector. The recordings before and after chemical treatment are used to calculate a percent change in the mean number of spikes in a network burst in each well.Data from the assay component CCTE_Shafer_MEA_acute_per_network_burst_spike_number_mean was analyzed into 1 assay endpoint. This assay endpoint, CCTE_Shafer_MEA_acute_per_network_burst_spike_number_mean, was analyzed in the negative analysis fitting direction relative to DMSO as the negative control and baseline of activity. Using a type of functional reporter, gain or loss-of-signal activity can be used to understand electrical activity.
Spontaneous activity in the cortical cultures was recorded using an Axion Biosystems Maestro 768 channel amplifier and Axion Integrated Studios (AxIS) v1.8 (or later) software. The amplifier recorded from all channels simultaneously (gain = 1200 x; sampling rate = 12.5 kHz/channel): raw signals were filtered with a Butterworth band-pass filter (300-5000 Hz), which filters out slower local field potentials leaving only fast potentials, i.e., "spikes", arising from extracellular currents associated with action potentials (Pine 2006; Wheeler and Nam 2011). On-line spike detection of filtered signals was conducted with the AxIS adaptive spike detector, using a threshold of 8x the root mean squared (rms) noise on each channel. Any electrodes with rms noise levels greater than 5 uV were grounded (e.g., no data were recorded). Once grounded, an electrode was grounded for the duration of the experiment. All recordings were conducted at 37 C. Wells were deemed usable if on the day of the exposure >/= 10 electrodes were active (defined as >/= 5 spikes/min). On DIV 13 or 15, a minimum of three wells from one cortical culture preparation were treated with each compound (0.03-40 uM). Prior to recording baseline activity, each mwMEA plate was placed in the Maestro at 37 C and allowed to sit for 20 min while firing rates stabilized. Baseline activity (40 min) was recorded before the addition of each compound. An additional 40 min of spontaneous activity was recorded in the presence of each compound. Changes in network parameters relative to baseline were assessed following compound treatment.

Row | Structure (SMILES) | AC50 | outcome
1 | CC[C@H](C)[C@H]1O[C@]2(C=C[C@@H]1C)C[C@@H]1C[C@@H](C/C=C(\C)[C@@H](O[C@H]3C[C@H](OC)[C@@H](O[C@H]4C[C@H](OC)[C@@H](O)[C@H](C)O4)[C@H](C)O3)[C@@H](C)/C=C/C=C3\CO[C@@H]4[C@H](O)C(C)=C[C@@H](C(=O)O1)[C@]34O)O2 (tested in a mixture with another compound) | 0.0134 µM (active) | –
2 | CC1(C)C(C=C(Cl)Cl)C1C(=O)OC(C#N)c1ccc(F)c(Oc2ccccc2)c1 (centres undefined) | 54.4 nM (active) and 609 nM (active) | –
3 | CCCN(CCOc1c(Cl)cc(Cl)cc1Cl)C(=O)n1ccnc1 | 33.6 µM (active) | –
4 | Oc1ccc(Cl)cc1Cc1ccccc1 | 1.57 µM (active) | –
5 | CC(C)N(C(=O)COc1nnc(C(F)(F)F)s1)c1ccc(F)cc1 | – | inactive
6 | CCCN(CCC)c1c([N+](=O)[O-])cc(C(F)(F)F)cc1[N+](=O)[O-] | – | inactive
7 | N#CN | – | inactive
8 | O=C(O)CCCOc1ccc(Cl)cc1Cl | – | inactive
9 | O=C1c2ccccc2C(=O)N1SC(Cl)(Cl)Cl | – | inactive
10 | C[C@H]1[C@H](c2ccc(Cl)cc2)SC(=O)N1C(=O)NC1CCCCC1 | 9.24 µM (active) | –
11 | CNC(=O)CSP(=S)(OC)OC | – | inactive
12 | Oc1cc(Cl)ccc1Oc1ccc(Cl)cc1Cl | – | inactive
13 | CCC(C)(C)C(=O)OC1=C(c2ccc(Cl)cc2Cl)C(=O)OC12CCCCC2 | 20 µM (active) | inactive
14 | O=[N+]([O-])/N=C1\NCCN1Cc1ccc(Cl)nc1 | – | inactive
15 | Clc1ccccc1-c1nnc(-c2ccccc2Cl)nn1 | – | inactive
16 | O=S1OCC2C(CO1)C1(Cl)C(Cl)=C(Cl)C2(Cl)C1(Cl)Cl (centres undefined) | 230 nM (active) and 56 nM (active) | –
17 | CCC(C)Nc1c([N+](=O)[O-])cc(C(C)(C)C)cc1[N+](=O)[O-] (centres undefined) | – | inactive
18 | ClC1C(Cl)C(Cl)C(Cl)C(Cl)C1Cl (centres undefined) | 1.23 µM (active) | –
19 | N#Cc1c(Cl)c(Cl)c(Cl)c(C#N)c1Cl | – | inactive
20 | CNC(=O)/C=C(\C)OP(=O)(OC)OC | – | inactive
21 | COP(=S)(OC)Oc1ccc(SC)c(C)c1 | – | inactive
22 | O=S(=O)(O)C(F)(F)C(F)(F)C(F)(F)C(F)(F)C(F)(F)C(F)(F)C(F)(F)C(F)(F)F | – | inactive
23 | CC(C)OC(=O)Nc1cccc(Cl)c1 | – | inactive

From PubChem BioAssay (EPA / NIEHS)
